Assay results: publication PMC10812921, “Transcriptional Coactivator BOB1 (OBF1, OCA-B) Modulates the Specificity of DNA Recognition by the POU-Domain Factors OCT1 and OCT2 in a Monomeric Configuration”

How the values were obtained:
[1] = molecular target: POU1 (OCT1 POU domain) (human, UniProt P14859 260-458); experiment: EMSA-SELEX-seq; no BOB1; 20 mM Tris-HCl pH 7.6, 140 mM NaCl, 10% glycerol, 0.5 mM EDTA, 0.05% Triton X-100, 0.1 mg/mL BSA, 0.1 mg/mL poly(dI-dC), 5 mM DTT, room temperature, 20 min; high values mean tight binding; conditions: protein: recombinant; dsDNA, one strand shown
Method in brief: (§1)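 A double-stranded random 35-nt library (300 ng, PCR-amplified) was incubated with 30 ng tagged POU-domain protein, with or without 28 ng coactivator protein, in 20 μL Tris–HCl pH 7.6 binding buffer for 20 min at RT. The proteins had been expressed in E. coli BL21, purified under denaturing conditions and renatured. Complex bands from native 6% PAGE were eluted and PCR-amplified over four rounds, then sequenced on Illumina. For binding preference, the percentage of sequenced 8-mers matching a motif pattern was calculated.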

[2] = molecular target: T1, POU2 (OCT2 POU domain) (human, UniProt P09086 175-386); experiment: as above; conditions: protein: recombinant; dsDNA, one strand shown
T1 sequence: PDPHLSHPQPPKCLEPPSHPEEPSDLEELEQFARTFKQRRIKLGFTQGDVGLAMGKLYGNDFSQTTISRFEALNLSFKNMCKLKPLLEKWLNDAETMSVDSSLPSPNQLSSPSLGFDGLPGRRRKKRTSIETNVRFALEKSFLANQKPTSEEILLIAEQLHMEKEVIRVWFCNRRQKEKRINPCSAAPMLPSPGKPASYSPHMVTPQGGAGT
Method in brief: as §1

[3] = molecular target: POU1 (OCT1 POU domain);BOB1 (OBF1, OCA-B) (human;human, UniProt P14859;Q16633 260-458;1-256, |); experiment: EMSA-SELEX-seq; with BOB1 (ternary complex band); 20 mM Tris-HCl pH 7.6, 140 mM NaCl, 10% glycerol, 0.5 mM EDTA, 0.05% Triton X-100, 0.1 mg/mL BSA, 0.1 mg/mL poly(dI-dC), 5 mM DTT, room temperature, 20 min; high values mean tight binding; conditions: protein: recombinant;recombinant; copies: 1;1; dsDNA, one strand shown
Method in brief: as §1

[4] = molecular target: T2, POU2 (OCT2 POU domain);BOB1 (OBF1, OCA-B) (human;human, UniProt P09086;Q16633 175-386;1-256, |); experiment: as above; conditions: protein: recombinant;recombinant; copies: 1;1; dsDNA, one strand shown
T2 sequence 1: T1 sequence
T2 sequence 2: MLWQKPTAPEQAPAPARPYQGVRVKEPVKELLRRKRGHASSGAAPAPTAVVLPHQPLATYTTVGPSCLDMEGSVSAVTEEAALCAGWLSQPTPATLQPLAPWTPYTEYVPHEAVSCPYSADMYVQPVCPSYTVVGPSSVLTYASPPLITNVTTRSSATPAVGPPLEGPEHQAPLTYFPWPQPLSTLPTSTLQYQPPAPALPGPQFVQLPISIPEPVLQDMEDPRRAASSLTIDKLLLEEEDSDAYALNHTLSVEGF
Method in brief: as §1

POU1 (OCT1 POU domain), sequence (P14859 260-458): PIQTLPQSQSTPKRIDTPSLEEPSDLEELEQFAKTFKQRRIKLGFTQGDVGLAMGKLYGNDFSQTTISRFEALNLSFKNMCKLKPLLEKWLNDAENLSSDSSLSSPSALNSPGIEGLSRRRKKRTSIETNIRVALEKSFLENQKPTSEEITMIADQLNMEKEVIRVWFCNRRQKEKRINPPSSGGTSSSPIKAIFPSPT

| Sequence | binding signal [1] | binding signal [2] | binding signal [3] | binding signal [4] |
| --- | --- | --- | --- | --- |
| AATGGAAG | 0.101 % of ANNNNAAN 8-mers | 0.076 % of ANNNNAAN 8-mers | 0.0644 % of ANNNNAAN 8-mers | 0.0792 % of ANNNNAAN 8-mers |
| AGGGTAAG | 0.0503 % of ANNNNAAN 8-mers | 0.0541 % of ANNNNAAN 8-mers | 0.0531 % of ANNNNAAN 8-mers | 0.0776 % of ANNNNAAN 8-mers |
| AAATTAAG | 0.303 % of ANNNNAAN 8-mers | 0.342 % of ANNNNAAN 8-mers | 0.238 % of ANNNNAAN 8-mers | 0.319 % of ANNNNAAN 8-mers |
| ACTAGAAC | 0.016 % of ANNNNAAN 8-mers | 0.0207 % of ANNNNAAN 8-mers | 0.0144 % of ANNNNAAN 8-mers | 0.0149 % of ANNNNAAN 8-mers |
| AACCAAAC | 0.0248 % of ANNNNAAN 8-mers | 0.0236 % of ANNNNAAN 8-mers | 0.0437 % of ANNNNAAN 8-mers | 0.0239 % of ANNNNAAN 8-mers |
| ATCCTAAG | 0.0324 % of ANNNNAAN 8-mers | 0.0299 % of ANNNNAAN 8-mers | 0.0312 % of ANNNNAAN 8-mers | 0.0405 % of ANNNNAAN 8-mers |
| AAAAGAAC | 0.0351 % of ANNNNAAN 8-mers | 0.0443 % of ANNNNAAN 8-mers | 0.0468 % of ANNNNAAN 8-mers | 0.0338 % of ANNNNAAN 8-mers |
| AGTCAAAA | 0.164 % of ANNNNAAN 8-mers | 0.117 % of ANNNNAAN 8-mers | 0.265 % of ANNNNAAN 8-mers | 0.115 % of ANNNNAAN 8-mers |
| AGCGGAAA | 0.0378 % of ANNNNAAN 8-mers | 0.0472 % of ANNNNAAN 8-mers | 0.0324 % of ANNNNAAN 8-mers | 0.033 % of ANNNNAAN 8-mers |
| AGATTAAA | 0.105 % of ANNNNAAN 8-mers | 0.11 % of ANNNNAAN 8-mers | 0.0648 % of ANNNNAAN 8-mers | 0.071 % of ANNNNAAN 8-mers |
| ACAAGAAT | 0.0454 % of ANNNNAAN 8-mers | 0.0518 % of ANNNNAAN 8-mers | 0.0437 % of ANNNNAAN 8-mers | 0.0512 % of ANNNNAAN 8-mers |
| ACGGAAAG | 0.0397 % of ANNNNAAN 8-mers | 0.0443 % of ANNNNAAN 8-mers | 0.0406 % of ANNNNAAN 8-mers | 0.0371 % of ANNNNAAN 8-mers |
| ATTGAAAA | 0.09 % of ANNNNAAN 8-mers | 0.076 % of ANNNNAAN 8-mers | 0.0925 % of ANNNNAAN 8-mers | 0.0627 % of ANNNNAAN 8-mers |
| ATACCAAC | 0.0244 % of ANNNNAAN 8-mers | 0.0276 % of ANNNNAAN 8-mers | 0.0242 % of ANNNNAAN 8-mers | 0.0215 % of ANNNNAAN 8-mers |
| ACCGGAAA | 0.0271 % of ANNNNAAN 8-mers | 0.0236 % of ANNNNAAN 8-mers | 0.0265 % of ANNNNAAN 8-mers | 0.0281 % of ANNNNAAN 8-mers |
| ATGATAAA | 0.104 % of ANNNNAAN 8-mers | 0.131 % of ANNNNAAN 8-mers | 0.0644 % of ANNNNAAN 8-mers | 0.0619 % of ANNNNAAN 8-mers |
| ACTGCAAT | 0.0301 % of ANNNNAAN 8-mers | 0.0213 % of ANNNNAAN 8-mers | 0.0367 % of ANNNNAAN 8-mers | 0.0248 % of ANNNNAAN 8-mers |
| ATCGAAAC | 0.0275 % of ANNNNAAN 8-mers | 0.0236 % of ANNNNAAN 8-mers | 0.0316 % of ANNNNAAN 8-mers | 0.0215 % of ANNNNAAN 8-mers |
| AGTAGAAG | 0.0404 % of ANNNNAAN 8-mers | 0.0391 % of ANNNNAAN 8-mers | 0.0336 % of ANNNNAAN 8-mers | 0.0297 % of ANNNNAAN 8-mers |
| ACACTAAA | 0.0256 % of ANNNNAAN 8-mers | 0.0293 % of ANNNNAAN 8-mers | 0.0273 % of ANNNNAAN 8-mers | 0.0173 % of ANNNNAAN 8-mers |
| AACGAAAC | 0.0225 % of ANNNNAAN 8-mers | 0.027 % of ANNNNAAN 8-mers | 0.0238 % of ANNNNAAN 8-mers | 0.0157 % of ANNNNAAN 8-mers |
| AGGACAAA | 0.045 % of ANNNNAAN 8-mers | 0.046 % of ANNNNAAN 8-mers | 0.0453 % of ANNNNAAN 8-mers | 0.0371 % of ANNNNAAN 8-mers |
| AGGTTAAG | 0.0522 % of ANNNNAAN 8-mers | 0.0639 % of ANNNNAAN 8-mers | 0.0542 % of ANNNNAAN 8-mers | 0.052 % of ANNNNAAN 8-mers |
| ATGTAAAA | 0.714 % of ANNNNAAN 8-mers | 0.496 % of ANNNNAAN 8-mers | 0.631 % of ANNNNAAN 8-mers | 0.618 % of ANNNNAAN 8-mers |
| ACAAAAAT | 0.0938 % of ANNNNAAN 8-mers | 0.0667 % of ANNNNAAN 8-mers | 0.114 % of ANNNNAAN 8-mers | 0.0768 % of ANNNNAAN 8-mers |
| ACAAGAAG | 0.0347 % of ANNNNAAN 8-mers | 0.0316 % of ANNNNAAN 8-mers | 0.0273 % of ANNNNAAN 8-mers | 0.0322 % of ANNNNAAN 8-mers |
| AAGCGAAT | 0.0538 % of ANNNNAAN 8-mers | 0.0541 % of ANNNNAAN 8-mers | 0.0531 % of ANNNNAAN 8-mers | 0.0429 % of ANNNNAAN 8-mers |
| ATCCAAAG | 0.0427 % of ANNNNAAN 8-mers | 0.0397 % of ANNNNAAN 8-mers | 0.0566 % of ANNNNAAN 8-mers | 0.0446 % of ANNNNAAN 8-mers |
